PubChem BioAssay (NCATS)
Where “and” joins values, the source holds several entries; their conditions need not be identical. Equal entries are not always repeated. Inconclusive results are not listed. Calls of active or inactive are those of the source. Calls come from the whole dose curve; as a rule, active = well fitted inhibition curve with a large enough effect; inconclusive = small, poorly fitted or top-dose-only effect; inactive = flat fitted curve, though single readings scatter.

Legend:
TAB109 = test: qHTS profiling for inhibitors of Plasmodium falciparum proliferation (AID 504749); note: potency is the fitted concentration of half-maximal effect; details: P. falciparum in erythrocytes, SYBR Green DNA, 72 h; series mostly up to 28.7 µM
Method in brief: (§1)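 Fluorescence of SYBR Green-bound parasite DNA, read at 485/535 nm, served as the growth measure. Infected erythrocytes were cultured with compound 72 h; artemisinin (0.29 uM) and DMSO wells defined the normalization range.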

TAB113 = test: as above; details: P. falciparum in erythrocytes, SYBR Green DNA, 72 h; series mostly up to 28.7 µM
Method in brief: as §1

TAB165 = test: as above; details: P. falciparum in erythrocytes, SYBR Green DNA, 72 h; series mostly up to 28.7 µM
Method in brief: as §1

W2 = test: as above; details: P. falciparum in erythrocytes, SYBR Green DNA, 72 h; series mostly up to 28.7 µM
Method in brief: as §1

CRL-7250 = normal cell line; test: Cytotoxic Profiling of Annotated Libraries Using Quantitative High-Throughput Screening (AID 1296008); details: Five cell lines viability, CellTiter-Glo ATP luminescence, 48-72 h; max response: active compounds read low; for max response: % is set by controls: 0 for no effect and ±100 for the full control effect
Method in brief: (§2)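 Compounds were pin-transferred onto cells and incubated 48 or 72 hr at 37 degree Celsius, 95% humidity. CellTiter-Glo was added, plates sat 10 min at room temperature, then ATP-coupled luminescence was imaged as the viability read-out.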

HEK293 = test: as above; details: Five cell lines viability, CellTiter-Glo ATP luminescence, 48-72 h; max response: active compounds read low
Method in brief: as §2

HaCat [1] = test: as above; details: Five cell lines viability, CellTiter-Glo ATP luminescence, 48-72 h; max response: active compounds read low
Method in brief: as §2

KB-3-1 = test: as above; details: Five cell lines viability, CellTiter-Glo ATP luminescence, 48-72 h; max response: active compounds read low
Method in brief: as §2

NIH3T3 = test: as above; details: Five cell lines viability, CellTiter-Glo ATP luminescence, 48-72 h; max response: active compounds read low
Method in brief: as §2

HACAT [2] = test: qHTS assay to identify novel small-molecules to repurpose for Merkel cell carcinoma treatment (AID 1296009); details: MCC and control cell lines, CellTiter-Glo viability, 72 h; at 44.8 µM (top of the series) unless noted
Method in brief: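 Luminescence from CellTiter-Glo, read 10 min after addition at room temperature, reported viability following a 72 hr, 37 degree celsius treatment with NPC or MIPE compounds in titration; values normalized to plate controls.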
Note: nearly all actives have a fitted effect of over 60% in size.

[O-][n+]1cccc(CO)c1
inactive: Potency (TAB109) | Potency (TAB113) | Potency (TAB165) | Potency (W2) | max response (CRL-7250) -1.91% | outcome (HEK293) | outcome (HaCat [1]) | max response (KB-3-1) 4.61% | outcome (NIH3T3) | outcome (HACAT [2])

Cc1cccc(C)c1NC(=O)CN(CC(=O)O)CC(=O)O
inactive: Potency (TAB109) | Potency (TAB113) | Potency (TAB165) | max response (CRL-7250) 0.46% | outcome (HEK293) | outcome (HaCat [1]) | max response (KB-3-1) 2.9% | max response (NIH3T3) -7.57% | outcome (HACAT [2])

Nc1cc(=O)[nH]c(N)n1
inactive: outcome (CRL-7250) | max response (HEK293) 4.25% | outcome (HaCat [1]) | max response (KB-3-1) -2.08% | max response (NIH3T3) -15.9% | outcome (HACAT [2])

C[C@@H](O)[C@H](N)C(=O)O
inactive: max response (CRL-7250) -2.34% | outcome (HEK293) | outcome (HaCat [1]) | max response (KB-3-1) 1.86% | max response (NIH3T3) -1.06% | outcome (HACAT [2]) inactive [at 17.4 µM]

O=C1OC(OC(=O)c2cccnc2Nc2cccc(C(F)(F)F)c2)c2ccccc21 (stereo not drawn)
inactive: Potency (TAB109) | Potency (TAB113) | Potency (TAB165) | Potency (W2) | max response (CRL-7250) 1.85% | outcome (HEK293) | outcome (HaCat [1]) | max response (KB-3-1) 7.28% | max response (NIH3T3) -3.9% | outcome (HACAT [2])

CN(C)CCCO[C@@H]1[C@H]2OC(C)(C)O[C@H]2O[C@@H]1C(O)CO (stereo partly drawn)
inactive: max response (CRL-7250) -6.03% | outcome (HEK293) | outcome (HaCat [1]) | max response (KB-3-1) 3.47% | max response (NIH3T3) -0.499% | outcome (HACAT [2])

CCCCCCCCCCCCOS(=O)(=O)O
inactive: Potency (TAB109) | Potency (TAB113) | Potency (TAB165) | Potency (W2) | outcome (CRL-7250) | outcome (HEK293) | outcome (HaCat [1]) | max response (KB-3-1) 16.2% | outcome (NIH3T3) | outcome (HACAT [2])

Cc1cc(O)cc2c1O[C@](C)(CCC[C@H](C)CCC[C@H](C)CCCC(C)C)CC2
inactive: Potency (TAB109) | Potency (TAB113) | Potency (TAB165) | Potency (W2) | max response (CRL-7250) -1.48% | max response (HEK293) 2.12% | outcome (HaCat [1]) | max response (KB-3-1) -4.01% and 1.69% | outcome (NIH3T3) | outcome (HACAT [2])

CC(C)(C)NCC(O)COc1ccc(NC(=O)NC2CCCCC2)cc1 (stereo not drawn)
inactive: Potency (TAB109) | Potency (TAB113) | Potency (TAB165) | Potency (W2) | outcome (CRL-7250) | outcome (HEK293) | outcome (HaCat [1]) | max response (KB-3-1) 0.958% | outcome (NIH3T3) | outcome (HACAT [2])

CC(O)COc1ccccc1 (stereo not drawn)
inactive: Potency (TAB109) | Potency (TAB113) | Potency (TAB165) | Potency (W2) | max response (CRL-7250) 2.21% | outcome (HEK293) | outcome (HaCat [1]) | max response (KB-3-1) 5.08% | max response (NIH3T3) -1.73% | outcome (HACAT [2])

CC[C@@]1(c2ccccc2)NC(=O)N(C)C1=O
inactive: Potency (TAB109) | Potency (TAB113) | Potency (TAB165) | Potency (W2) | max response (CRL-7250) -4% | outcome (HEK293) | outcome (HaCat [1]) | max response (KB-3-1) 31.6% | max response (NIH3T3) 1.13% | outcome (HACAT [2])

N[C@@H](CSCCCO)C(=O)O
inactive: Potency (TAB109) | Potency (TAB113) | Potency (TAB165) | Potency (W2) | max response (CRL-7250) -1.84% | outcome (HEK293) | max response (HaCat [1]) 2.87% | max response (KB-3-1) -1.02% | outcome (NIH3T3)

Cc1c(Cl)cccc1Nc1ccccc1C(=O)O
active: Potency (W2) 9.53 µM
inactive: Potency (TAB109) | Potency (TAB113) | Potency (TAB165) | outcome (CRL-7250) | outcome (HEK293) | outcome (HaCat [1]) | max response (KB-3-1) -2.57% | outcome (NIH3T3) | outcome (HACAT [2])

C[C@H](N)[C@H](O)c1cccc(O)c1
inactive: Potency (TAB109) | Potency (TAB113) | Potency (TAB165) | Potency (W2) | max response (CRL-7250) -3.27% | outcome (HEK293) | outcome (HaCat [1]) | max response (KB-3-1) 1.71% | max response (NIH3T3) 1.91% | outcome (HACAT [2])

CCCCCCCCCCCCCCCC(=O)NCCO
inactive: Potency (TAB109) | Potency (TAB113) | Potency (TAB165) | Potency (W2) | outcome (CRL-7250) | outcome (HEK293) | max response (HaCat [1]) -5.78% | max response (KB-3-1) -1.52% | max response (NIH3T3) 2.39%

CC(=O)Nc1ccc(/C=N/NC(N)=S)cc1
inactive: Potency (TAB109) | Potency (TAB113) | Potency (TAB165) | Potency (W2) | outcome (CRL-7250) | max response (HEK293) 0.104% | outcome (HaCat [1]) | max response (KB-3-1) -10.7% and 2.19% | max response (NIH3T3) -3.1% | outcome (HACAT [2])

NCC(=O)CCC(=O)O
inactive: Potency (TAB109) | Potency (TAB113) | Potency (TAB165) | max response (CRL-7250) -2.12% | outcome (HEK293) | max response (HaCat [1]) -9.5% | max response (KB-3-1) 1.71% | outcome (NIH3T3)

NCCNCCNCCNCCN
inactive: Potency (TAB109) | Potency (TAB113) | Potency (TAB165) | Potency (W2) | max response (CRL-7250) 3.13% | outcome (HEK293) | outcome (HaCat [1]) | max response (KB-3-1) -4.72% | max response (NIH3T3) -0.231% | outcome (HACAT [2]) inactive [at 9.27 µM]

NCCNCCNCCN
inactive: Potency (TAB109) | Potency (TAB113) | Potency (TAB165) | Potency (W2) | max response (CRL-7250) 1.87% | outcome (HEK293) | outcome (HaCat [1]) | max response (KB-3-1) -5.28% | max response (NIH3T3) -1.13% | outcome (HACAT [2])

C#CCN(C)Cc1ccccc1
inactive: Potency (TAB109) | Potency (TAB113) | Potency (TAB165) | Potency (W2) | max response (CRL-7250) 4.31% | max response (HEK293) -27.7% | outcome (HaCat [1]) | max response (KB-3-1) -4.93% | max response (NIH3T3) 3.32% | outcome (HACAT [2])

O=C1c2c(O)cccc2Cc2cccc(O)c21
inactive: Potency (TAB109) | Potency (TAB113) | Potency (TAB165) | Potency (W2) | max response (CRL-7250) 0.516% | outcome (HEK293) | outcome (HaCat [1]) | max response (KB-3-1) -0.793% | max response (NIH3T3) 4.73% | outcome (HACAT [2])

CCCCC(CC)COC(=O)c1ccccc1O (stereo not drawn)
inactive: Potency (TAB109) | Potency (TAB113) | Potency (TAB165) | Potency (W2) | max response (CRL-7250) -6.25% | outcome (HEK293) | outcome (HaCat [1]) | max response (KB-3-1) -6.97% | outcome (NIH3T3) | outcome (HACAT [2])

CCC(=O)Nc1ccc(O)cc1
inactive: Potency (TAB109) | Potency (TAB113) | Potency (TAB165) | Potency (W2) | max response (CRL-7250) -0.238% | outcome (HEK293) | outcome (HaCat [1]) | max response (KB-3-1) 18.3% | max response (NIH3T3) 0.658% | outcome (HACAT [2])

NC1CCN(c2cccc(Cl)n2)CC1
active: Potency (W2) 6.01 µM
inactive: Potency (TAB109) | Potency (TAB113) | Potency (TAB165) | max response (CRL-7250) 0.115% | max response (HEK293) -9.08% | outcome (HaCat [1]) | max response (KB-3-1) 2% | outcome (NIH3T3) | outcome (HACAT [2])

NC(=O)NC(=O)Cc1ccccc1
inactive: Potency (TAB109) | Potency (TAB113) | Potency (TAB165) | Potency (W2) | max response (CRL-7250) 3.98% | outcome (HEK293) | outcome (HaCat [1]) | max response (KB-3-1) 5.24% | max response (NIH3T3) 3.84% | outcome (HACAT [2])
